Test systems include EKVX NSCLC; SN12C renal; UO-31 renal; ACHN renal; CAKI-1 renal; A498 renal; CCRF-CEM leukemia; MOLT-4 leukemia; SR leukemia; RPMI-8226 leukemia; OVCAR-8 ovarian; OVCAR-5 ovarian; OVCAR-4 ovarian; IGROV1 ovarian; OVCAR-3 ovarian; HS 578T breast; NCI/ADR-RES ovarian; T-47D breast; SK-OV-3 ovarian.
What all share (assay): NCI-60 one-dose screen, 48 h (100 = growth as untreated, 0 = no growth, -100 = all killed)
Holding throughout (conditions): 10 µM unless noted

Our source for the growth values is PubChem BioAssay (NCI).

Compounds without any hit were thinned out: in the full panel of roughly 83,000, 20% have a hit.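 Percent growth is the endpoint: 0 to 100 indicates growth inhibition (40 means 60% inhibition), 0 means no net growth, and negative values indicate cell death.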 Unmarked numbers belong to inactive results. Active and inactive are the calls of the source. The calls were made as follows: active = growth percent below 10; inactive = the rest.

Regarding `C#C[C@]1(O)CC[C@H]2[C@@H]3CC=C4c5sc(Nc6ccc(Cl)cn6)nc5CC[C@]4(C)[C@H]3CC[C@@]21C`, the growth in the assay with EKVX NSCLC was 42.3%; with SN12C renal, 79.5%; in the assay with UO-31 renal it was 40%; in the assay on ACHN renal, 53.6%; in the assay with CAKI-1 renal it was 29.1%; in the assay on A498 renal, -6.58% (active). For the same molecule, the growth is 15.1% in the assay on CCRF-CEM leukemia; 2.85% (active) in the assay with MOLT-4 leukemia; 7.04% (active) with SR leukemia; -21.2% (active) in the assay with RPMI-8226 leukemia; 49.6% in the assay with OVCAR-8 ovarian; 75.8% with OVCAR-5 ovarian. Also, the growth is 65.3% with OVCAR-4 ovarian; 71.5% with IGROV1 ovarian; 74.3% in the assay on OVCAR-3 ovarian; -2.9% (active) with HS 578T breast; 54.1% in the assay with NCI/ADR-RES ovarian; 68.8% in the assay on T-47D breast.

Turning to `[Cl][Ru].c1ccc(-c2cc(-c3ccccn3)nc(-c3ccccn3)c2)cc1.c1ccc(-c2ccnc3c2ccc2c(-c4ccccc4)ccnc23)cc1`, the growth in the assay with EKVX NSCLC was 25.9%; in the assay with SN12C renal, -22.5% (active); in the assay with UO-31 renal it was 63.9%; in the assay on ACHN renal it was 6% (active); in the assay with CAKI-1 renal, -6.38% (active); with A498 renal, -20.2% (active). The growth was 0.187% (active) with CCRF-CEM leukemia; -16.8% (active) with MOLT-4 leukemia; -40.3% (active) in the assay with SR leukemia; -41.8% (active) in the assay on RPMI-8226 leukemia; -65.5% (active) in the assay with OVCAR-8 ovarian; 18.3% with OVCAR-5 ovarian. Moreover, the growth is 15.6% in the assay with OVCAR-4 ovarian; -12.1% (active) in the assay on SK-OV-3 ovarian; -59.2% (active) with IGROV1 ovarian; -64.2% (active) in the assay on OVCAR-3 ovarian; -15.1% (active) in the assay on HS 578T breast; 93.7% in the assay with NCI/ADR-RES ovarian. Also, the growth in the assay on T-47D breast was -11.4% (active).

`O=C1Nc2ccc(Cl)cc2/C1=C/c1ccc(OCC(=O)c2ccc(Br)cc2)cc1`: the growth with EKVX NSCLC is 81.6%; with SN12C renal, 93.5%; in the assay on UO-31 renal, 73.4%; in the assay on ACHN renal, 88.4%; with CAKI-1 renal, 76.1%; in the assay with A498 renal, 107%. Moreover, the growth is 102% in the assay with CCRF-CEM leukemia; 95.6% in the assay with MOLT-4 leukemia; 103% with SR leukemia; 101% in the assay with RPMI-8226 leukemia; 96% in the assay with OVCAR-8 ovarian; 93.2% with OVCAR-5 ovarian. Further, the growth in the assay on OVCAR-4 ovarian is 91.7%; in the assay on IGROV1 ovarian it was 63%; with OVCAR-3 ovarian, 90.3%; in the assay with HS 578T breast it was 89.3%; in the assay with NCI/ADR-RES ovarian, 93.3%; in the assay with T-47D breast, 84.2%.

With `CN(C)CCCOc1c2ccc(Cl)cc2nc2c1oc1ccccc12`, the growth in the assay with EKVX NSCLC is -41.6% (active); in the assay with SN12C renal it was 18%; in the assay with UO-31 renal it was -51.9% (active); in the assay on ACHN renal, -6.02% (active); in the assay with CAKI-1 renal, 1.08% (active); in the assay on A498 renal, -91.8% (active). The growth with CCRF-CEM leukemia is 0.191% (active); in the assay with MOLT-4 leukemia, -17% (active); with SR leukemia, -34.2% (active); in the assay with RPMI-8226 leukemia, -22.1% (active); in the assay on OVCAR-8 ovarian, -17.8% (active); in the assay with OVCAR-5 ovarian it was 4.62% (active). Besides, the growth in the assay with OVCAR-4 ovarian is 1.72% (active); in the assay on SK-OV-3 ovarian, -8.76% (active); in the assay with IGROV1 ovarian, -8.93% (active); in the assay with HS 578T breast it was 5.22% (active); with NCI/ADR-RES ovarian, 3.15% (active); in the assay on T-47D breast, 13.5%.

Turning to `COc1ccc(-c2nn3c(-c4ccccc4F)nnc3s2)cc1`, the growth in the assay on EKVX NSCLC was 70%; with SN12C renal, 58.2%; with UO-31 renal, 65%; in the assay on ACHN renal it was 78.1%; with CAKI-1 renal it was 50.7%; with A498 renal, 16.4%. Besides, the growth with CCRF-CEM leukemia is 58.5%; in the assay with MOLT-4 leukemia it was 35.1%; in the assay on SR leukemia it was 15.4%; in the assay with RPMI-8226 leukemia, 58%; with OVCAR-8 ovarian, 68.3%; with OVCAR-5 ovarian, 81.2%. For the same molecule, the growth in the assay on OVCAR-4 ovarian is 82%; with IGROV1 ovarian, 57.3%; in the assay on OVCAR-3 ovarian, 49.6%; in the assay on HS 578T breast, 74.2%; with T-47D breast, 46%.

Take `Clc1ccc2c(NCCCN3CCOCC3)c3oc4ccccc4c3nc2c1`: the growth is 62.6% in the assay on EKVX NSCLC; 29.9% in the assay with SN12C renal; 40.1% in the assay on UO-31 renal; 19.3% in the assay on ACHN renal; 33.7% with A498 renal; 32.8% in the assay on CCRF-CEM leukemia. Moreover, the growth is 10.6% in the assay with MOLT-4 leukemia; 8.11% (active) in the assay with SR leukemia; 23.2% in the assay with RPMI-8226 leukemia; 32.5% in the assay on OVCAR-8 ovarian; 39.6% with OVCAR-5 ovarian; 64.8% with OVCAR-4 ovarian. Further, the growth is 25.8% with IGROV1 ovarian; 74.2% in the assay with OVCAR-3 ovarian; 58.2% in the assay with HS 578T breast; 44.2% with NCI/ADR-RES ovarian; 76.5% in the assay on T-47D breast.

Turning to `CCN1CCN(S(=O)(=O)c2oc(-c3ccc(Cl)cc3)nc2C#N)CC1`, the growth was 95.6% with EKVX NSCLC; 78.7% in the assay on SN12C renal; 33.2% in the assay on UO-31 renal; -86.6% (active) in the assay on ACHN renal; 65% in the assay on CAKI-1 renal; 93.2% in the assay on A498 renal. Moreover, the growth in the assay on CCRF-CEM leukemia was 2.3% (active); with MOLT-4 leukemia, 0.374% (active); in the assay with RPMI-8226 leukemia, 29%; in the assay on OVCAR-5 ovarian, 94.8%; in the assay on OVCAR-4 ovarian, 105%; in the assay on SK-OV-3 ovarian, 129%. For the same molecule, the growth with IGROV1 ovarian is 7.89% (active); in the assay on OVCAR-3 ovarian, 41.8%; in the assay with HS 578T breast it was 105%; with T-47D breast, 7.45% (active).

On to `COc1cc2nc(-c3ccc(C(F)(F)F)cc3)cc(OCCCNCC3CCCO3)c2cc1OC` (stereo not drawn), for which the growth in the assay on EKVX NSCLC is 61.5%; in the assay with SN12C renal it was 46.2%; in the assay on UO-31 renal, 35.9%; in the assay on ACHN renal, 31.9%; in the assay on A498 renal it was 17.9%; in the assay with CCRF-CEM leukemia, 28.6%. The growth with MOLT-4 leukemia was 14.3%; with SR leukemia it was 8.68% (active); in the assay on RPMI-8226 leukemia it was -13.1% (active); in the assay on OVCAR-8 ovarian it was 35.6%; with OVCAR-5 ovarian, 40.6%; with OVCAR-4 ovarian it was 62.4%. Moreover, the growth with SK-OV-3 ovarian is 86.2%; with IGROV1 ovarian, 28.5%; in the assay on HS 578T breast, 55.6%; in the assay with NCI/ADR-RES ovarian, 41.4%; in the assay on T-47D breast, 38%.

`CS(=O)(=O)c1ccc(-c2nc3ccccn3c2-c2nc3ccc([N+](=O)[O-])cc3[nH]2)cc1`: the growth in the assay with EKVX NSCLC was 91%; in the assay on SN12C renal, 94.8%; in the assay on UO-31 renal, 77.7%; with CAKI-1 renal it was 86.2%; in the assay on A498 renal it was 87.5%; in the assay with CCRF-CEM leukemia, 101%. Moreover, the growth in the assay with MOLT-4 leukemia was 90.3%; in the assay on SR leukemia, 95.2%; in the assay with RPMI-8226 leukemia it was 95.1%; with OVCAR-8 ovarian, 94.5%; in the assay with OVCAR-5 ovarian, 97.8%; in the assay on OVCAR-4 ovarian, 93.2%. Moreover, the growth in the assay on SK-OV-3 ovarian is 107%; with IGROV1 ovarian it was 81%; in the assay on OVCAR-3 ovarian, 110%; in the assay with HS 578T breast, 99.7%; in the assay on NCI/ADR-RES ovarian, 92.2%; in the assay on T-47D breast, 91.2%.
